Counter-ions that a name gives are not always drawn.

Details in all cases: 10 µM; exposure time 6 h
In experiment [1] the test system is Danio rerio larvae (5 dpf). The experiment in a line: difference in excitability vs DMSO (percentage points); higher = more excitable than DMSO. In short, it runs like this:
(§1)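 In 96-well plates, 48 wild-type zebrafish larvae aged 5 dpf per compound received 100 µL egg water with library compound at 10 µM final for 6 h. Three hours into this, a 3-h programme of moving lines and 100 ms, 400Hz tones ran at 28.5 ℃ while plates were photographed every 6 s. Z-LaP Tracker scored the behaviours, and each is given as the compound mean minus the vehicle control mean in percentage points.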

The subject of experiment [2] is Danio rerio larvae (5 dpf). Kind of experiment: difference in startle response vs DMSO (percentage points); higher = stronger startle than DMSO. In short, it runs like this:
as §1

For experiment [3], the system named is Danio rerio larvae (5 dpf). The experiment in a line: difference in activity during first hour vs DMSO (percentage points); higher = more activity than DMSO. The gist of the method:
as §1

The test system of experiment [4] is Danio rerio larvae (5 dpf). Kind of experiment: difference in habituation to acoustic stimuli vs DMSO (percentage points); higher = more habituation than DMSO. In short, it runs like this: as §1
Experiment [5] concerns Danio rerio larvae (5 dpf). The experiment in a line: difference in combined optomotor response to red, green and blue moving lines vs DMSO (percentage points); higher = stronger optomotor response than DMSO. In short, it runs like this:
as §1

For the compound `N#Cc1ccc2[nH]cc(CCCCN3CCN(c4ccc5oc(C(N)=O)cc5c4)CC3)c2c1` [Vilazodone (hydrochloride)], the difference in excitability in experiment [1] was found to be 12.6. Also, the “difference in startle response” value in experiment [2] is -3.13. For the same compound, the “difference in activity during first hour” value in experiment [3] was -16.6. Besides, in experiment [4], the “difference in habituation to acoustic stimuli” value (shortened to “difference in habituation”) is -3.2. For the same compound, the difference in experiment [5] was -4.96.

As for `CN1CCC(=C2c3ccccc3C=Cc3ccccc32)CC1` [Cyproheptadine (hydrochloride hydrate)], the difference in excitability in experiment [1] was 6.61. Besides, the “difference in startle response” value in experiment [2] was -4.47. The “difference in activity during first hour” value in experiment [3] was -3.08. Besides, the “difference in habituation” value in experiment [4] is -11.2. Also, in experiment [5], the difference is -16.4.

`C=C(CC)C(=O)c1ccc(OCC(=O)O)c(Cl)c1Cl` [Ethacrynic Acid] returned a difference in excitability in experiment [1] of 4.29. Further, the “difference in startle response” value in experiment [2] is 4.46. In addition, the “difference in activity during first hour” value in experiment [3] amounted to 19.4. Moreover, in experiment [4], the “difference in habituation” value was -1.45. Moreover, the difference in experiment [5] was found to be 6.1.

In experiment [1], `Cc1nc2c([nH]1)-c1ccccc1N(C(=O)c1ccc(NC(=O)c3ccccc3-c3ccccc3)cc1)CC2` [Conivaptan (hydrochloride)] returned a difference in excitability of 12.9. Besides, the “difference in startle response” value in experiment [2] came out at 4.28. The “difference in activity during first hour” value in experiment [3] is -10.7. In addition, the “difference in habituation” value in experiment [4] amounted to 3.17. Further, the difference in experiment [5] was -0.877.

`CC(=O)c1ccc(S(=O)(=O)NC(=O)NC2CCCCC2)cc1` [Acetohexamide] yielded a difference in excitability in experiment [1] of -0.755. Moreover, the “difference in startle response” value in experiment [2] came to 2.86. Further, the “difference in activity during first hour” value in experiment [3] is -0.443. Also, the “difference in habituation” value in experiment [4] is -3.12. In addition, the difference in experiment [5] worked out at 2.21.

`Cc1cn[nH]c1` [Fomepizole]: the difference in excitability in experiment [1] is -1.56. For the same compound, the “difference in startle response” value in experiment [2] is -0.451. Further, the “difference in activity during first hour” value in experiment [3] turned out to be 3.73. Besides, in experiment [4], the “difference in habituation” value was 2.38. Besides, the difference in experiment [5] is -2.44.

Take `Nc1ccn(C[C@@H](CO)OCP(=O)(O)O)c(=O)n1` [Cidofovir]: in experiment [1], the difference in excitability is -2.11. Moreover, in experiment [2], the “difference in startle response” value is -1.31. Moreover, the “difference in activity during first hour” value in experiment [3] was -7.68. The “difference in habituation” value in experiment [4] is -3.35. In addition, the difference in experiment [5] is -5.67.

`CN(C)CCOC(c1ccc(Cl)cc1)c1ccccn1` (stereo not given) [Carbinoxamine (maleate)]: in experiment [1], the difference in excitability stood at 8.33. The “difference in startle response” value in experiment [2] came out at 3.19. Besides, in experiment [3], the “difference in activity during first hour” value is -11.6. For the same compound, in experiment [4], the “difference in habituation” value worked out at 5.36. Also, the difference in experiment [5] is -7.17.

Take `Cc1ccc(C)c(OCCCC(C)(C)C(=O)O)c1` [Gemfibrozil]: the difference in excitability in experiment [1] amounted to 14.3. The “difference in startle response” value in experiment [2] was -10.7. For the same compound, the “difference in activity during first hour” value in experiment [3] is -1.6. Besides, the “difference in habituation” value in experiment [4] is -4.26. Moreover, the difference in experiment [5] amounted to 4.28.

In experiment [1], `CCc1cc2c(cc1CC)CC(NC[C@H](O)c1ccc(O)c3[nH]c(=O)ccc13)C2` [Indacaterol] displayed a difference in excitability of -0.786. Besides, the “difference in startle response” value in experiment [2] turned out to be 4.28. In addition, the “difference in activity during first hour” value in experiment [3] is -1.22. For the same compound, the “difference in habituation” value in experiment [4] amounted to 3.2. In experiment [5], the difference is -2.46.

In turn, `Cc1ccc(Sc2ccccc2N2CCNCC2)c(C)c1` [Vortioxetine (hydrobromide)] showed a difference in excitability in experiment [1] of -0.102. Further, the “difference in startle response” value in experiment [2] amounted to 7.18. The “difference in activity during first hour” value in experiment [3] was -8.07. The “difference in habituation” value in experiment [4] was -14.1. For the same compound, the difference in experiment [5] was -11.4.

With `Nc1nc(=O)c2c([nH]1)NC[C@H](CNc1ccc(C(=O)N[C@@H](CCC(=O)O)C(=O)O)cc1)N2C=O` [L-Folinic Acid (calcium salt)], the difference in excitability in experiment [1] was -3.02. Besides, the “difference in startle response” value in experiment [2] was -0.777. Also, in experiment [3], the “difference in activity during first hour” value is -9.87. The “difference in habituation” value in experiment [4] is -0.456. Further, in experiment [5], the difference was -0.774.

Regarding `CC(C)n1c(/C=C/C(O)CC(O)CC(=O)O)c(-c2ccc(F)cc2)c2ccccc21` (stereo not given) [Fluvastatin (sodium salt hydrate)], the difference in excitability in experiment [1] is 11.5. In addition, the “difference in startle response” value in experiment [2] is -2.51. The “difference in activity during first hour” value in experiment [3] was determined as 4.55. In addition, the “difference in habituation” value in experiment [4] was -1.22. Moreover, the difference in experiment [5] turned out to be 3.05.

In experiment [1], `Cn1c(=O)c2[nH]cnc2n(C)c1=O` [Aminophylline] showed a difference in excitability of 4.39. Further, the “difference in startle response” value in experiment [2] is 0.67. The “difference in activity during first hour” value in experiment [3] stood at 2.88. For the same compound, in experiment [4], the “difference in habituation” value is -3.14. Further, the difference in experiment [5] worked out at 8.05.

Compound `C[C@H](Cn1cnc2c(N)ncnc21)OCP(=O)(O)O` [Tenofovir] had a difference in excitability in experiment [1] of -6.21. Further, the “difference in startle response” value in experiment [2] was found to be 0.269. Besides, the “difference in activity during first hour” value in experiment [3] amounted to 0.971. In experiment [4], the “difference in habituation” value was -2.1. The difference in experiment [5] was determined as 5.37.

On to `C[C@@](Cc1ccc(O)c(O)c1)(NN)C(=O)O` [Carbidopa (hydrate)], for which the difference in excitability in experiment [1] came out at 5.76. In addition, in experiment [2], the “difference in startle response” value came to 3.77. Also, the “difference in activity during first hour” value in experiment [3] is 4.48. Also, the “difference in habituation” value in experiment [4] is -7.23. For the same compound, the difference in experiment [5] amounted to 6.07.

`CCCCN1C[C@H](O)[C@@H](O)[C@H](O)[C@H]1CO` [N-Butyldeoxynojirimycin (hydrochloride)] had a difference in excitability in experiment [1] of -7.96. Moreover, in experiment [2], the “difference in startle response” value was 4.45. Further, in experiment [3], the “difference in activity during first hour” value is 16.1. Also, the “difference in habituation” value in experiment [4] was 5.5. The difference in experiment [5] is 4.55.

The compound `CC1=C(C/C=C(\C)CCC[C@H](C)CCC[C@H](C)CCCC(C)C)C(=O)c2ccccc2C1=O` [Vitamin K1] returned a difference in excitability in experiment [1] of -4.97. Further, the “difference in startle response” value in experiment [2] was 1.27. For the same compound, in experiment [3], the “difference in activity during first hour” value was found to be 12.1. In addition, the “difference in habituation” value in experiment [4] was -1.08. Also, in experiment [5], the difference is 6.58.

In experiment [1], `CN1CCC[C@@H]1Cc1c[nH]c2ccc(CCS(=O)(=O)c3ccccc3)cc12` [Eletriptan] returned a difference in excitability of 0.175. Moreover, in experiment [2], the “difference in startle response” value is -8.65. The “difference in activity during first hour” value in experiment [3] was found to be 6.02. Further, in experiment [4], the “difference in habituation” value is -5.47. Also, the difference in experiment [5] is -0.217.

The compound `Cn1ccnc1S` [Methimazole] had a difference in excitability in experiment [1] of -1.48. Besides, the “difference in startle response” value in experiment [2] stood at 3.48. Further, in experiment [3], the “difference in activity during first hour” value was -0.609. In experiment [4], the “difference in habituation” value was found to be 0.155. In addition, the difference in experiment [5] is 3.45.

In the case of `COC(=O)[C@H](c1ccccc1Cl)N1CCc2sccc2C1` (racemic) [(±)-Clopidogrel (hydrochloride)], the difference in excitability in experiment [1] was determined as 11.3. Also, the “difference in startle response” value in experiment [2] stood at 3.2. In addition, in experiment [3], the “difference in activity during first hour” value was -4.36. Besides, in experiment [4], the “difference in habituation” value is -3.13. Besides, in experiment [5], the difference was 8.08.

`CCCCCOC(=O)Nc1nc(=O)n([C@@H]2O[C@H](C)[C@@H](O)[C@H]2O)cc1F` [Capecitabine] gave a difference in excitability in experiment [1] of -2.56. Besides, the “difference in startle response” value in experiment [2] was -2.24. For the same compound, the “difference in activity during first hour” value in experiment [3] was -0.876. For the same compound, the “difference in habituation” value in experiment [4] was -0.579. Also, the difference in experiment [5] is -1.26.

As to `CCN(CC)CC#CCOC(=O)C(O)(c1ccccc1)C1CCCCC1` (stereo not given) [Oxybutynin (hydrochloride)], the difference in excitability in experiment [1] was -4.54. In addition, in experiment [2], the “difference in startle response” value is 8.08. For the same compound, the “difference in activity during first hour” value in experiment [3] is -11.4. In experiment [4], the “difference in habituation” value is -8.53. The difference in experiment [5] was -10.5.

(Values after the supplement of paper PMC10515830.)
